Source: PubChem BioAssay (NCATS)
The list shows a part of the results. Inconclusive results are not listed. Active and inactive are the calls of the source. Unless noted, the rule behind the calls is not given here.

Molecular target: DNA polymerase eta (Homo sapiens) (UniProt Q9Y253)
Assay: qHTS for Inhibitors of Polymerase Eta: Confirmatory Assay for Cherry-picked Compounds (AID 720502; active = well fitted inhibition curve with a large enough effect; note: potency is the fitted concentration of half-maximal effect)
Settings: Pol eta primer extension, TAMRA/BHQ fluorescence, 10 min
Procedure, shortened: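 Pol eta 10 nM; substrate 50 nM final (unlabeled primer, TAMRA reporter, BHQ-2 template); preincub. 15 min RT; reads t=0 and t=10 min at ex525/em598.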

Chain of DNA polymerase eta (Homo sapiens) (Q9Y253 whole entry, looked up): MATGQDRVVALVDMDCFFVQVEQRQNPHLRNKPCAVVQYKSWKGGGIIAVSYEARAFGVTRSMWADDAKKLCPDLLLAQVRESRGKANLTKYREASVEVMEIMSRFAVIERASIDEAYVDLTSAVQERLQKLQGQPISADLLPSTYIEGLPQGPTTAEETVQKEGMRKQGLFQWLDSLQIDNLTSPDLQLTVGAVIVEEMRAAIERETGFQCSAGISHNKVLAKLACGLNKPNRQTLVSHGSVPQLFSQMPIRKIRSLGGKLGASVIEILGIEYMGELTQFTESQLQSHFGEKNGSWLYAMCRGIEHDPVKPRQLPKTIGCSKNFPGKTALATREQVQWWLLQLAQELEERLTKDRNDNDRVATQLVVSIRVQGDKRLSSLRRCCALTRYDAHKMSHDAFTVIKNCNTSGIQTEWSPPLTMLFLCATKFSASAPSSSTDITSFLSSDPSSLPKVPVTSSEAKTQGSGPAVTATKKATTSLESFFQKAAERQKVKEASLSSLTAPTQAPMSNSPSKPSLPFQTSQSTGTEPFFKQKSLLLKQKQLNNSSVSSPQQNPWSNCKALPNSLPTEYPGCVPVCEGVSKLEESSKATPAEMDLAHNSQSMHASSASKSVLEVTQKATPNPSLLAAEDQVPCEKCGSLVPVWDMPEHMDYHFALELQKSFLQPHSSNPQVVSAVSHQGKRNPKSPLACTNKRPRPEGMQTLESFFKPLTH

Structure (SMILES)	Potency
CC1CCN(c2ccc(S(=O)(=O)Nc3cc(C(=O)O)cc(C(=O)O)c3)cc2[N+](=O)[O-])CC1	60.1 µM (active)
CC1=NN(c2ccc(Cl)c(C(=O)O)c2)C(=O)/C1=C/c1ccc(-c2ccccc2[N+](=O)[O-])o1	75.7 µM (active)
NC(=O)CSc1nnc(NC(=O)c2ccc(Br)o2)s1	26.9 µM (active)
Cc1cc(C)cc(C(=O)NC2C(=O)N3C(C(=O)O)=C(CSc4nnc(C)s4)CSC23)c1 (centres undefined)	26.9 µM (active)
Cc1oc2c(C)c3oc(=O)c(CC(=O)N[C@@H](CC(C)C)C(=O)N[C@@H](Cc4ccccc4)C(=O)O)c(C)c3cc2c1C	47.8 µM (active)

System: not listed separately
Assay: qHTS profiling for inhibitors of Plasmodium falciparum (3D7) proliferation (AID 743322);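 note: infected erythrocytes exposed to compound for 72 h before lysis; 100% = DMSO vehicle wells and 0% = 0.29 µM artemisinin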
Settings: P. falciparum 3D7 proliferation; at 28.7 µM (top of the series)
Procedure, shortened: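 Parasite DNA was quantified by SYBR Green I fluorescence (ex 485, em 535 nm) after overnight lysis in saponin/Triton buffer at room temperature. Cultures at 0.3% parasitemia and 2.5% hematocrit were first exposed to compound for 72 h at 37 C; signals were normalised to artemisinin (0.29 uM) and vehicle wells.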

Structure (SMILES)	remaining parasite growth % (stronger effect = lower value) [%]
C[C@@H]1Cc2c([nH]c3cc(Cl)c(F)cc23)[C@]2(N1)C(=O)Nc1ccc(Cl)cc12	-0.966
O=C([C@H](Cc1ccc(OS(=O)(=O)c2ccccn2)cc1)NS(=O)(=O)c1ccccn1)N1CCN(c2ccccc2)CC1	49.4
O=C([C@H](Cc1ccc(O[S+](=O)([O-])c2ccccn2)cc1)N[S+](=O)([O-])c1cccnc1)N1CCN(c2ccccc2)CC1	17.8
CCOc1ccc(F)cc1C1(O)C(N)=Nc2ccc(Cl)cc21 (centres undefined)	0.18
O=C([C@H](Cc1ccc(OS(=O)(=O)c2cccc3cnccc23)cc1)NS(=O)(=O)c1cccc2cnccc12)N1CCN(c2ccccc2)CC1	-0.827
O=C([C@H](Cc1ccc(O[S+](=O)([O-])c2cccc3cnccc23)cc1)N[S+](=O)([O-])c1cccnc1)N1CCN(c2ccccc2)CC1	-1.25
CCN(CC)CCOc1ccc2c(=O)c3ccc(Cl)cc3n(CCN(CC)CC)c2c1	-1.28
O=C([C@H](Cc1ccc(O[S+](=O)([O-])c2cccc3cccnc23)cc1)N[S+](=O)([O-])c1cccc2cnccc12)N1CCN(c2ccccc2)CC1	-0.402
CCCC[C@@H]1C[C@@H](C(=O)NC([C@H](C)Cl)[C@H]2O[C@H](S)[C@H](O)[C@@H](O)[C@@H]2O)N(C)C1 (some centres undefined)	39
O=C([C@@H](Cc1ccc(O[S+](=O)([O-])c2ccccn2)cc1)N[S+](=O)([O-])c1cccc2cccnc12)N1CCN(c2ccccc2)CC1	-0.32
CO[C@@]12[C@H](COC(N)=O)C3=C(C(=O)C(C)=C(N)C3=O)N1C[C@H]1N[C@H]12	-0.57
CC(C)(C)OC(=O)N[C@@H](Cc1ccc(O[S+](=O)([O-])c2ccccn2)cc1)C(=O)N1CCN(c2ccccc2)CC1	5.22
O=C([C@@H](Cc1ccc(O[S+](=O)([O-])c2cccc3cccnc23)cc1)N[S+](=O)([O-])c1cccc2cccnc12)N1CCN(c2ccccc2)CC1	0.884
CC(C)(C)OC(=O)N[C@@H](Cc1ccc(O[S+](=O)([O-])c2cccc3cccnc23)cc1)C(=O)N1CCN(c2ccccc2)CC1	-0.907
O=C([C@H](Cc1ccc(O[S+](=O)([O-])c2cccnc2)cc1)N[S+](=O)([O-])c1cccnc1)N1CCN(c2ccccc2)CC1	15.8
Cc1nc2c(C#N)cccc2n1-c1ccc(C(=O)NC2CC2)s1	0.492
COC(=O)[C@H](Cc1ccc(O[S+](=O)([O-])c2cccc3cnccc23)cc1)N[S+](=O)([O-])c1ccc2cnccc2c1	13.9
CS(=O)(=O)c1ccc(-c2cnc(N)c(-c3ccc(C(F)(F)F)nc3)c2)cc1	2.16
O=C(OCc1ccccc1)N1CCN(C(=O)[C@H](Cc2ccc(O[S+](=O)([O-])c3cccc4cnccc34)cc2)N[S+](=O)([O-])c2cccc3cnccc23)CC1	-0.959
O=C1CCC(C2=C(O)c3ccccc3C(=O)C2=O)CC1	7.05
O=CN(O)CCCP(=O)(O)O	11.2
O=C([C@H](Cc1ccc(O[S+](=O)([O-])c2ccccn2)cc1)N[S+](=O)([O-])c1cccc2cnccc12)N1CCN(c2ccccc2)CC1	-0.962
C[C@H]1Cc2c([nH]c3cc(Cl)c(F)cc23)[C@@]2(N1)C(=O)Nc1ccc(Cl)cc12	-1.02
O=C([C@H](Cc1ccc(O[S+](=O)([O-])c2cccnc2)cc1)N[S+](=O)([O-])c1ccccn1)N1CCN(c2ccccc2)CC1	6.76
N[C@@H](Cc1ccc(OS(=O)(=O)c2ccccn2)cc1)C(=O)N1CCN(c2ccccc2)CC1	98.8
O=C1C(=O)c2ccccc2C(O)=C1C1CCCCC1	3.7
O=C([C@H](Cc1ccc(O[S+](=O)([O-])c2cccc3cccnc23)cc1)N[S+](=O)([O-])c1ccccn1)N1CCN(c2ccccc2)CC1	-1.21

System: not listed separately
Assay: qHTS profiling for inhibitors of Plasmodium falciparum (DD2) proliferation (AID 743323)
Settings: lower = more inhibition; at 28.7 µM (top of the series)
Procedure, shortened: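 Parasite proliferation measured via DNA-dye fluorescence, as uninfected erythrocytes lack DNA. Cultures at 0.3% parasitemia and 2.5% hematocrit incubated 72 h with compound; signal scaled between vehicle and 0.29 uM artemisinin wells.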

Structure (SMILES)	activity, percent of control [%]
C[C@@H]1Cc2c([nH]c3cc(Cl)c(F)cc23)[C@]2(N1)C(=O)Nc1ccc(Cl)cc12	0.0887
O=C([C@H](Cc1ccc(OS(=O)(=O)c2ccccn2)cc1)NS(=O)(=O)c1ccccn1)N1CCN(c2ccccc2)CC1	24.7
O=C([C@H](Cc1ccc(O[S+](=O)([O-])c2ccccn2)cc1)N[S+](=O)([O-])c1cccnc1)N1CCN(c2ccccc2)CC1	17.9
CCOc1ccc(F)cc1C1(O)C(N)=Nc2ccc(Cl)cc21 (centres undefined)	0.185
O=C([C@H](Cc1ccc(OS(=O)(=O)c2cccc3cnccc23)cc1)NS(=O)(=O)c1cccc2cnccc12)N1CCN(c2ccccc2)CC1	1.24
O=C([C@H](Cc1ccc(O[S+](=O)([O-])c2cccc3cnccc23)cc1)N[S+](=O)([O-])c1cccnc1)N1CCN(c2ccccc2)CC1	0.979
CCN(CC)CCOc1ccc2c(=O)c3ccc(Cl)cc3n(CCN(CC)CC)c2c1	0.385
O=C([C@H](Cc1ccc(O[S+](=O)([O-])c2cccc3cccnc23)cc1)N[S+](=O)([O-])c1cccc2cnccc12)N1CCN(c2ccccc2)CC1	1.4
CCCC[C@@H]1C[C@@H](C(=O)NC([C@H](C)Cl)[C@H]2O[C@H](S)[C@H](O)[C@@H](O)[C@@H]2O)N(C)C1 (some centres undefined)	33.1
O=C([C@@H](Cc1ccc(O[S+](=O)([O-])c2ccccn2)cc1)N[S+](=O)([O-])c1cccc2cccnc12)N1CCN(c2ccccc2)CC1	1.5
CO[C@@]12[C@H](COC(N)=O)C3=C(C(=O)C(C)=C(N)C3=O)N1C[C@H]1N[C@H]12	0.869
CC(C)(C)OC(=O)N[C@@H](Cc1ccc(O[S+](=O)([O-])c2ccccn2)cc1)C(=O)N1CCN(c2ccccc2)CC1	11.4
O=C([C@@H](Cc1ccc(O[S+](=O)([O-])c2cccc3cccnc23)cc1)N[S+](=O)([O-])c1cccc2cccnc12)N1CCN(c2ccccc2)CC1	3.45
CC(C)(C)OC(=O)N[C@@H](Cc1ccc(O[S+](=O)([O-])c2cccc3cccnc23)cc1)C(=O)N1CCN(c2ccccc2)CC1	-0.148
O=C([C@H](Cc1ccc(O[S+](=O)([O-])c2cccnc2)cc1)N[S+](=O)([O-])c1cccnc1)N1CCN(c2ccccc2)CC1	16.7
Cc1nc2c(C#N)cccc2n1-c1ccc(C(=O)NC2CC2)s1	1.69
COC(=O)[C@H](Cc1ccc(O[S+](=O)([O-])c2cccc3cnccc23)cc1)N[S+](=O)([O-])c1ccc2cnccc2c1	29.2
CS(=O)(=O)c1ccc(-c2cnc(N)c(-c3ccc(C(F)(F)F)nc3)c2)cc1	8.27
O=C(OCc1ccccc1)N1CCN(C(=O)[C@H](Cc2ccc(O[S+](=O)([O-])c3cccc4cnccc34)cc2)N[S+](=O)([O-])c2cccc3cnccc23)CC1	0.261
O=C1CCC(C2=C(O)c3ccccc3C(=O)C2=O)CC1	6.83
O=CN(O)CCCP(=O)(O)O	11.8
O=C([C@H](Cc1ccc(O[S+](=O)([O-])c2ccccn2)cc1)N[S+](=O)([O-])c1cccc2cnccc12)N1CCN(c2ccccc2)CC1	2.47
C[C@H]1Cc2c([nH]c3cc(Cl)c(F)cc23)[C@@]2(N1)C(=O)Nc1ccc(Cl)cc12	-0.226
O=C([C@H](Cc1ccc(O[S+](=O)([O-])c2cccnc2)cc1)N[S+](=O)([O-])c1ccccn1)N1CCN(c2ccccc2)CC1	12.3
N[C@@H](Cc1ccc(OS(=O)(=O)c2ccccn2)cc1)C(=O)N1CCN(c2ccccc2)CC1	43.6
O=C1C(=O)c2ccccc2C(O)=C1C1CCCCC1	4.15
O=C([C@H](Cc1ccc(O[S+](=O)([O-])c2cccc3cccnc23)cc1)N[S+](=O)([O-])c1ccccn1)N1CCN(c2ccccc2)CC1	2.43
